From PubChem BioAssay (EPA / NIEHS) come the findings set out here.

Calls of active or inactive are those of the source. Rule for the calls: active = hit-call score of the fitted dose curve at least 0.9, where 1 is the maximum; inactive = score below 0.9.

The assay can be described thus: CCTE_Harrill_HTTr_Apoptosis_MCF7: CCTE's 6-hour Apoptosis Assessment for the High-Throughput Transcriptomics (HTTr) Platform, in MCF-7 cells cultured in DMEM + 10% fetal bovine serum, Harrill Lab (AID 2284011). From the text:
This is a cell-based assay that evaluates apoptosis using high content imaging to evaluate activation of caspase-3/7 using the CellEvent Caspase 3/7 Green detection reagent in 384-well format.One of seven assay components measured from the CCTE_Harrill_HTTr_Apoptosis assay. This was part of a full screening experiment. This is a cell-based assay that evaluates apoptosis in MCF-7 cells cultured in DMEM + 10% fetal bovine serum. High content imaging is used to evaluate activation of caspase-3/7 using the CellEvent Caspase 3/7 Green detection reagent. Measurements are taken at 6 hours after chemical dosing in 384-well format.The assay component endpoint CCTE_Harrill_HTTr_Apoptosis_MCF7 was analyzed with bidirectional fitting relation to DMSO as the negative control and baseline of activity. Using a type of viability reporter, gain-of-signal activity can be used to evaluate activation of caspase-3/7 using the CellEvent Caspase 3/7 Green detection reagent to understand changes in apoptosis. To generalize the intended target to other relatable targets, this assay endpoint is annotated to cell cycle, where the subfamily is apoptosis.
Chemicals were tested in MCF7 cells in an eight point dilution series with a six hour exposure duration.
`C=CC#N`: the outcome was inactive.
For the molecule `Cc1ccc(N)cc1Cl`, the outcome was inactive.
Still for that read-out and setting: the value for `Nc1cccc2ccccc12` was “inactive”.
Consider `NC(=O)O`, for which the result was inactive.
Turning to `COC[C@H](C)N(C(=O)CCl)c1c(C)csc1C`, the outcome was inactive.
On to `O=S(=O)(c1ccc(Cl)cc1)c1ccc(Cl)cc1`, for which the outcome was inactive.
Take `NC(=O)CF`: the outcome was inactive.
Consider `CC(C)(OO)c1ccccc1`, for which the outcome was inactive.
For the molecule `CCC(=O)c1ccccc1`, the result was inactive.
Regarding `CCC[CH2][Sn]([CH2]CCC)([CH2]CCC)[O]C(=O)c1ccccc1`, the AC50 was 11.5 µM (active).
In the case of `ClC1(Cl)C2(Cl)C3(Cl)C4(Cl)C(Cl)(Cl)C5(Cl)C3(Cl)C1(Cl)C5(Cl)C24Cl` (stereo not given), the result was inactive.
For the molecule `COC(=O)c1sccc1S(=O)(=O)NC(=O)Nc1nc(C)nc(OC)n1`, the outcome was inactive.
In the case of `C[C@H]1O[C@@H](O[C@H]2[C@@H](O)C[C@H](O[C@H]3[C@@H](O)C[C@H](O[C@H]4CC[C@@]5(C)[C@H](CC[C@@H]6[C@@H]5CC[C@]5(C)[C@@H](C7=CC(=O)OC7)CC[C@]65O)C4)O[C@@H]3C)O[C@@H]2C)C[C@H](O)[C@@H]1O`, the result was inactive.
Still for that read-out and setting: the value for `O=[N+]([O-])c1ccc2c3c(cccc13)CC2` was “inactive”.
As for `N#CCCO`, the result was inactive.
On the same count and under the same terms, the value for `C[C@]12CCC(=O)C[C@@H]1CC[C@@H]1[C@@H]2CC[C@]2(C)[C@@H](O)CC[C@@H]12` was “inactive”; that for `Nc1ccc(-c2ccc(N)c(Cl)c2)cc1Cl` was “inactive”.
For `CC(C)c1cccc(C(C)C)c1O`, the outcome was inactive.
As for `O=C(O)C(F)(F)C(F)(F)C(F)(F)C(F)(F)C(F)(F)C(F)(F)F`, the outcome was inactive.
For `CC1(C)Cc2cccc(O)c2O1`, the result was inactive.
For `COc1cc2c(cc1OC)[C@@]13CCN4CC5=CCO[C@H]6CC(=O)N2[C@H]1[C@H]6[C@H]5C[C@H]43`, the result was inactive.
In the case of `C=C(C)C#N`, the result was inactive.
For the molecule `Cc1ccccc1C(=O)Nc1cccc(OC(C)C)c1`, the outcome was inactive.
`CC(C)C1CCC(Cc2ccc(Cl)cc2)C1(O)Cn1cncn1` (stereo not given): the result was inactive.
On the same count and under the same terms, the value for `O=C(Cc1ccccc1)c1ccccc1` was “inactive”.
Turning to `CCNc1nc(NC(C)(C)C)nc(SC)n1`, the result was inactive.
For the molecule `CCCCCCCCC(=O)NCc1ccc(O)c(OC)c1`, the outcome was inactive.
On to `C[C@@H](Oc1ccc(Cl)cc1Cl)C(=O)O`, for which the outcome was inactive.
On to `COc1ccc(C=O)cc1`, for which the outcome was inactive.
As to `CCOP(=S)(OCC)SCSP(=S)(OCC)OCC`, the outcome was inactive.
Take `CC(Br)C(=O)O` (stereo not given): the outcome was inactive.
For `Nc1ccc(N=Nc2ccc(-c3ccc(N=Nc4c(S(=O)(=O)O)cc5cc(S(=O)(=O)O)c(N=Nc6ccccc6)c(O)c5c4N)cc3)cc2)c(N)c1`, the outcome was inactive.
For the molecule `COP(=O)(OC)O/C(=C\Cl)c1cc(Cl)c(Cl)cc1Cl`, the result was inactive.
Still for that read-out and setting: the value for `CNC` was “inactive”; that for `CCCCCCCCc1ccc(O)cc1` was “inactive”; that for `CN(CCCC(=O)c1cccnc1)N=O` was “inactive”.
On to `CC1(C)CCC(Cc2ccc(Cl)cc2)C1(O)Cn1cncn1` (stereo not given), for which the outcome was inactive.
As for `COP(=O)(OC)OC`, the outcome was inactive.
For the molecule `CC(=O)c1cc(C(C)(C)C)cc2c1CCC2(C)C`, the outcome was inactive.
As for `CCOP(=S)(OCC)Oc1nc(Cl)c(Cl)cc1Cl`, the result was inactive.
